Assay [1] in a line: S16 Schwann cell PMP22 intronic element firefly luciferase assay (AID 624032). Note: nearly all actives have a fitted effect of over 30% in size. Put shortly:
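Rat S16 Schwann cells stably carrying a PMP22 intronic element-driven Fluc reporter were seeded overnight, then exposed to compounds for 24 h at 37 °C. Luminescence was normalized to PTC124 (positive control) and DMSO (0% activity).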

In assay [2] the test system is 3D7. Put plainly: qHTS profiling for inhibitors of Plasmodium falciparum proliferation (AID 504749). Note: nearly all actives have a fitted effect of over 60% in size. The settings on record: P. falciparum in erythrocytes, SYBR Green DNA, 72 h; series mostly up to 28.7 µM. Put shortly: (§1)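 Quantitative HTS: compounds pinned into medium, infected erythrocytes added (0.3% parasitemia, 2.5% hematocrit), 72 h culture at 37 C under 5% CO2. Saponin/Triton lysis with SYBR Green I, overnight RT, then fluorescence read.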
On the technique in general: Quantitative high-throughput screening tests each substance at several concentrations.

Assay [3] has as its system 7G8. Described as above. The note with it: P. falciparum in erythrocytes, SYBR Green DNA, 72 h; series mostly up to 28.7 µM. Put shortly: as §1
Assay [4] has as its system ATS95. Described as above. The note with it: P. falciparum in erythrocytes, SYBR Green DNA, 72 h; series mostly up to 28.7 µM. An outline of the steps: as §1
The test system of assay [5] is C2A. The description is as above. The note with it: P. falciparum in erythrocytes, SYBR Green DNA, 72 h; series mostly up to 28.7 µM. Put shortly: as §1
The subject of assay [6] is CP191. The description is as above. The note with it: P. falciparum in erythrocytes, SYBR Green DNA, 72 h; series mostly up to 28.7 µM. An outline of the steps: as §1
Assay [7] concerns CP217. The description is as above. The settings on record: P. falciparum in erythrocytes, SYBR Green DNA, 72 h; series mostly up to 28.7 µM. Put shortly: as §1
In assay [8] the test system is CP250. The description is as above. The note with it: P. falciparum in erythrocytes, SYBR Green DNA, 72 h; series mostly up to 28.7 µM. Put shortly:
as §1

The test system of assay [9] is CP260. The assay is described as above. The note with it: P. falciparum in erythrocytes, SYBR Green DNA, 72 h; series mostly up to 28.7 µM. Put shortly:
as §1

Assay [10] has as its system CP335. Described as above. The settings on record: P. falciparum in erythrocytes, SYBR Green DNA, 72 h; series mostly up to 28.7 µM. An outline of the steps: as §1
Assay [11] relates to DIV17. Described as above. The note with it: P. falciparum in erythrocytes, SYBR Green DNA, 72 h; series mostly up to 28.7 µM. Put shortly:
as §1

The subject of assay [12] is DIV30. The description is as above. The note with it: P. falciparum in erythrocytes, SYBR Green DNA, 72 h; series mostly up to 28.7 µM. An outline of the steps: as §1
In assay [13] the test system is P94_40. Described as above. The settings on record: P. falciparum in erythrocytes, SYBR Green DNA, 72 h; series mostly up to 28.7 µM. An outline of the steps:
as §1

Assay [14] deals with SC27B. Described as above. The settings on record: P. falciparum in erythrocytes, SYBR Green DNA, 72 h; series mostly up to 28.7 µM. Put shortly: as §1
Assay [15] deals with TAB113. The assay is described as above. The note with it: P. falciparum in erythrocytes, SYBR Green DNA, 72 h; series mostly up to 28.7 µM. An outline of the steps:
as §1

Assay [16] has as its system TAB165. The description is as above. The note with it: P. falciparum in erythrocytes, SYBR Green DNA, 72 h; series mostly up to 28.7 µM. An outline of the steps:
as §1

For assay [17], the system named is DFO2036. The assay is described as above. The note with it: P. falciparum in erythrocytes, SYBR Green DNA, 72 h; series mostly up to 28.7 µM. An outline of the steps:
as §1

Assay [18] relates to DIV14. The assay is described as above. The settings on record: P. falciparum in erythrocytes, SYBR Green DNA, 72 h; series mostly up to 28.7 µM. Put shortly: as §1
Assay [19] relates to PAD. The assay is described as above. The settings on record: P. falciparum in erythrocytes, SYBR Green DNA, 72 h; series mostly up to 28.7 µM. Put shortly: as §1
Assay [20] concerns PC26. The assay is described as above. The note with it: P. falciparum in erythrocytes, SYBR Green DNA, 72 h; series mostly up to 28.7 µM. Put shortly:
as §1

Records with an inconclusive call do not appear. Calls of active or inactive are those of the source. Calls come from the whole dose curve; as a rule, active = well fitted curve in the direction sought with a large enough effect; inconclusive = small, poorly fitted or top-dose-only effect, or another doubt; inactive = no such curve, though single readings can be large; an effect the other way counts as inactive or inconclusive.

Among the data in PubChem BioAssay (NCATS) are Potency values, retold here.
Potency is the fitted concentration of half-maximal effect.

Turning to `C=C1NC(=O)c2cc(CN(C)c3ccc(C(=O)N[C@@H](CCC(=O)O)C(=O)O)s3)ccc2N1`, the Potency in assay [1] is 0.0057 µM (active). Besides, the Potency entry in assay [2], in assay [3], in assay [4], in assay [5], in [6] and in assay [7] was “inactive” in each case. Besides, the Potency entry in assay [8], in assay [9], in assay [10], in assay [11], in assay [12] and in assay [13] was “inactive” throughout. The Potency result in assay [14], in assay [15] and in [16] was “inactive” in each case.
For the molecule `COc1ccc2cc1Oc1cc3c(cc1OC)CC[N+](C)(C)C3Cc1ccc(cc1)Oc1c(OC)c(OC)cc3c1C(C2)[N+](C)(C)CC3` (stereo not given), the Potency result in assay [1], in assay [2], in [3], in [4], in [5] and in assay [6] was “inactive” throughout. The Potency result in assay [7], in [8], in assay [9], in assay [10], in assay [17] and in [18] was “inactive” each time. Moreover, the Potency result in [11], in assay [12], in assay [13], in [19], in assay [20] and in [14] was “inactive” each time. Moreover, the Potency entry in [15] and in [16] was “inactive” throughout.
On to `Clc1ccc(CS[C@@H](Cn2ccnc2)c2ccc(Cl)cc2Cl)cc1`, for which the Potency result in assay [1] was “inactive”. Moreover, the Potency in assay [2] is 2.82 µM (active); in assay [3] it was 0.562 µM (active); in assay [4] it was 3.55 µM (active); in assay [6], 3.55 µM (active); in assay [7] it was 3.16 µM (active); in assay [10], 1.28 µM (active). In addition, the Potency is 5.1 µM (active) in assay [18]; 5.1 µM (active) in assay [11]; 3.22 µM (active) in assay [12]; 3.55 µM (active) in assay [13]; 3.16 µM (active) in assay [19]; 2.82 µM (active) in assay [14]. Further, the Potency in [16] was 0.708 µM (active).
With `CC(=O)OC1C([N+]2(C)CCCCC2)C[C@H]2C3CC[C@H]4C[C@H](OC(C)=O)C([N+]5(C)CCCCC5)CC4(C)C3CCC12C` (stereo not given in full), the Potency result in [1], in assay [2], in assay [3], in [4], in assay [5] and in [6] was “inactive” each time. Further, the Potency result in [7], in [8], in assay [9], in assay [17], in [13] and in [19] was “inactive” in each case. Besides, the Potency result in assay [14], in [15] and in assay [16] was “inactive” throughout. Also, the Potency in assay [20] is 16.9 µM (active).
In the case of `C[C@@H]1CC2C3CCC4=CC(=O)C=C[C@]4(C)[C@@]3(F)[C@@H](O)C[C@]2(C)[C@@]1(O)C(=O)COC(=O)c1cccc(S(=O)(=O)O)c1` (stereo not given in full), the Potency result in assay [1], in assay [2], in assay [4], in [5], in assay [6] and in assay [7] was “inactive” each time. Further, the Potency entry in [8], in assay [9], in assay [10], in assay [17], in assay [18] and in assay [11] was “inactive” each time. In addition, the Potency entry in [12], in assay [13], in [19], in [20], in assay [14] and in assay [15] was “inactive” throughout. Also, in assay [16], the Potency result was “inactive”.
As to `CCOC(=O)C(CCc1ccccc1)NC(C)C(=O)N1Cc2cc(OC)c(OC)cc2CC1C(=O)O` (stereo not given), the Potency entry in assay [1], in assay [2], in assay [6], in [8], in assay [9] and in [17] was “inactive” each time. Besides, the Potency result in [15] is “inactive”. Moreover, the Potency is 8.91 µM (active) in assay [3]; 6.01 µM (active) in [18]; 5.36 µM (active) in assay [11]; 7.57 µM (active) in [12]; 4.47 µM (active) in assay [19]; 6.75 µM (active) in assay [20]. For the same molecule, the Potency in [14] and in [16] was 7.08 µM (active) throughout.
